Where “and” joins values, the source holds several entries; their conditions need not be identical. Equal values may be shown once. The campaign covered roughly 260,000 compounds. About 1,500 (0.58%) were called active. Inconclusive results (about 5%) are left out.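 How the source made its calls: active means inhibition above a set limit at one or more doses, reproduced on every date tested; inconclusive means results disagree between test dates, or hit never tested in dose response; inactive means the rest.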 Only a sample is shown. Entries with a potency or affinity are not part of this list.
These compounds were tested against Virion infectivity factor (Human immunodeficiency virus type 1 group M subtype B (isolate BH10)) + Virion infectivity factor (Human immunodeficiency virus type 1 group M subtype B (isolate BRU/LAI)) + Virion infectivity factor (Human immunodeficiency virus type 1 group M subtype B (isolate PCV12)) + Virion infectivity factor (Human immunodeficiency virus type 1 group M subtype B (isolate HXB2)) + DNA dC->dU-editing enzyme APOBEC-3G (Homo sapiens) (UniProt P69720+P69721+P69722+P69723+Q9HC16) (assay: HIV-1 Vif–A3G interaction blockers – biochemical, TR-FRET, GST-Vif 1-94, biotin-A3G peptide, dose response retest, primary screen (AID 1117319;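 further: Vif residues 1-94 fused to GST binding biotinylated APOBEC3G peptide 110-148; 0% = full assay without inhibitor and 100% = GST in place of GST-Vif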)). Details: TR-FRET GST-Vif / biotin-A3G peptide binding; hits give high values.

inhibition, inactive:
OCCNC(=S)Nc1ccc(Cl)c(Cl)c1 1.22%, COc1ccc(OC)c(C2CC(=O)N3CN(c4ccc(C)c(Cl)c4)CSC3=C2C#N)c1 (centres undefined) 6.54%, COc1ccc(C2CC(=O)N3CN(c4ccc(C)c(Cl)c4)CSC3=C2C#N)cc1OC (centres undefined) 13%, C=CC1=CCN(S(=O)C(C)(C)C)[C@@H]1CCO (some centres undefined) -5.14%, O=C(NNS(=O)(=O)c1ccccc1)c1ccc(O)cc1 12.2%, C=CCN(C(=O)c1ccccn1)C(C(=O)NCc1ccccc1)c1ccccc1F (centres undefined) 6.79%, Cc1nc2sc(C(c3cccs3)N3CCC(C(N)=O)CC3)c(O)n2n1 (centres undefined) 4.3%, CCOC(=O)C1CCN(C(c2ccc(OC)c(OC)c2)c2sc3nc(C)nn3c2O)CC1 (centres undefined) -0.48%, COc1ccccc1/C=C/C=N/NC(=O)c1ccco1 -2.59%, COC(=O)c1cc(CSc2nc3ccccc3[nH]2)oc1C -2.28%, CCN(C(=O)CCS(=O)(=O)c1ccc(Br)cc1)c1ccc2c(c1)OCO2 27.3%, CCCN(CCC)C(=O)c1ccc2c(c1)OCO2 14.8%, COc1ccc(S(=O)(=O)NCC(=O)NCc2cc(=O)n(C)c(=O)n2C)cc1 -1.92%, O=c1[nH]c2ccccc2n2c(C(F)(F)F)nnc12 -5.29%, O=c1[nH]c2ccccc2n2c(-c3ccncc3)nnc12 4.55%, Cc1sc(N(C(=O)CCc2ccccc2)c2ccc(C(=O)O)cc2)nc1-c1ccccc1 -5.7%, COc1ccc(C(=O)NCCS(=O)(=O)NC2CCCC2)cc1 -8.13%, CCOC(=O)c1c(C)[nH]c(C(=O)Cn2c(=O)oc3ccccc32)c1C -6.81%, CC(=O)Cn1c(=O)oc2ccccc21 0.93%, Cc1ccccc1CS(=O)(=O)Cc1ccc(C(=O)NCCCN2CC(C)CC(C)C2)o1 (centres undefined) 28%, COc1ccc(S(=O)(=O)NCCSCc2ccco2)cc1 24%, Cc1ccc(S(=O)(=O)NCCSCc2ccco2)cc1 -0.39%, O=C1NC[C@@H](Cc2cccc3ccccc23)N(CC2CCCCC2)C1=O 5.43%, COc1ccc(/C=C2\C(=O)NCC(=O)N2Cc2ccccc2)cc1 -2.05%, CC1=C/C(=N\OS(=O)(=O)c2ccccc2)C(C)=CC1=O 19.9%, CC1=CC(=O)C=C(C)C1=NOS(=O)(=O)c1ccccc1 9.66%, Cc1cccc(NS(=O)(=O)c2nnc(NC(=O)CC(C)C)s2)c1 -2.78%, C=CCn1c(C)cc(-c2csc(NCC)n2)c1C 32.5%, CCCn1c(C)cc(-c2csc(N)n2)c1C 11.8%, COc1ccc(N2C3=C(CC4=C2CC(C)(C)CC4=O)C(=O)CC(C)(C)C3)cc1 24.6% and 5.22%, COc1ccc(-n2ccc(=O)c3c2CCCC3=O)cc1 9%, Nc1cc(=O)[nH]c(SCc2ccc(Cl)cc2Cl)n1 -1%, CCN(CC(=O)Nc1ccccc1C(F)(F)F)C(=O)Cn1c(=O)cnc2ccccc21 -3.46%, Cc1nc2sc3c(c2c(=O)o1)CCC3 11.5%, O=c1[nH]c2sc3c(c2c2nncn12)CCCC3 24.3%, Cc1cccnc1NC(=O)c1ccc(S(=O)(=O)N2CCCCCC2)cc1 -2.42%, Cc1ccc(CN2CCC[C@]3(N[C@H](c4ccc(C(F)(F)F)cc4)[C@@H]4C(=O)N(Cc5ccccc5)C(=O)[C@@H]43)C2=O)cc1 5.48%, CCn1c2ccccc2c2nc3cc(S(=O)(=O)N4CCOCC4)ccc3nc21 2.64%, Nc1nc2cc(S(=O)(=O)N3CCOCC3)ccc2o1 -2.39%, O=C(OCn1nnc2ccccc2c1=O)c1cccnc1Cl 0.6%, COc1nc(NCCC2=CCCCC2)nc(OC)n1 -1.44%, CCOC(=O)N1CCN(C(=O)c2cc(C)no2)CC1 -3.25%, CC(=O)N/C(=C\c1ccccc1)C(=O)OCC(=O)N(CC(C)C)c1c(N)n(Cc2ccccc2)c(=O)[nH]c1=O 4.02%, Cc1csc(NC(=O)CSc2nncn2C)n1 7.24%, CC(C)CC(=O)Nc1ncc([N+](=O)[O-])s1 8.92%, COc1ccc(C(=O)OCC(=O)Nc2ncc([N+](=O)[O-])s2)cc1OC 5.33%, O=C(COC(=O)c1cccc([N+](=O)[O-])c1)Nc1ncc(Br)s1 1.23%, C=CCn1c(SCC(=O)NCc2ccc3c(c2)OCO3)nc2scc(-c3ccccc3)c2c1=O -40.6%, Cc1ccsc1C(=O)Nc1nc2ccccc2[nH]1 -12.8%, COc1ccc(NC(=O)C2(c3ccc(NC(=O)c4ccc(OC)c(OC)c4)cc3)CCCC2)cc1 0.05%, O=C(Nc1ccc(Br)cn1)C1CCCN1S(=O)(=O)c1ccccc1 (centres undefined) 4.08%, CC1=CCC2C(=O)N(c3nc4ccccc4n3C)C(=O)C2C1 (centres undefined) 24.7%, Cc1cccc(N2C(=O)CC(N(O)c3ccccc3)C2=O)c1 (centres undefined) 3.45%, O=C(/C=C/c1cccs1)N1CCN(c2ccc(F)cc2)CC1 3.81%, O=C(/C=C/c1cccs1)N1CCN(c2ccccc2)CC1 -0.91%, COC(=O)CC1C(=O)NCCN1C(=S)NC(=O)c1ccccc1[N+](=O)[O-] (centres undefined) 13.4%, COc1ccc2c(c1)c(=O)oc1cc(OCC(=O)NC3CC3)ccc12 -2.02%, COc1ccc2c(c1)c(=O)oc1cc(OCC(=O)N3CCCC(C)C3)ccc12 (centres undefined) -1.48%, CCCOC(=O)c1ccc(NC(=O)c2ccccc2[N+](=O)[O-])cc1 -4.31%, CCN(CC)S(=O)(=O)c1ccc(C(=O)OC2CCCCC2CN(C)C)cc1 (centres undefined) -1.05%, COc1ccc(CCNS(=O)(=O)CCNC(=O)c2ccccc2)cc1 -6.03%, CC(/C=C/c1ccc(Cl)o1)=C\C(=O)O 27.4%, CC(/C=C/c1ccc(C)o1)=C\C(=O)O 2.74%, O=C1C2C3CCC(C3)C2C(=O)N1CNc1ccccc1 (centres undefined) -1.35%, Cc1ccc2[nH]c(=O)c(CN(C(=O)c3cccc([N+](=O)[O-])c3)C(C)(C)C)cc2c1 -6%, CN(Cc1ccccc1)S(=O)(=O)c1ccc(Cl)c(C(=O)NCCCN2CCOCC2)c1 -5.26%, CC(C)CN1C=C2C(=O)C(C)(OC(=O)C3CCCC3)C(=O)C=C2C=C1c1ccsc1 (centres undefined) 28.7%, CC1(OC(=O)C2CCCC2)C(=O)C=C2C=C(c3ccsc3)N(C(CO)CO)C=C2C1=O (centres undefined) 15.2%, CC1(OC(=O)CCc2ccccc2)C(=O)C=C2C=C(c3ccc(C#N)cc3)N(CC3CC3)C=C2C1=O (centres undefined) -1.42%, CC1(OC(=O)CCc2ccccc2)C(=O)C=C2C=C(c3ccc(C#N)cc3)N(C(CO)CO)C=C2C1=O (centres undefined) 0.31%, COc1ccc(-c2ccc(SCC(=O)N3CCOCC3)nn2)cc1OC 2.85%, COc1ccccc1OCCCC(=O)Nc1nnc(C2CCCO2)s1 (centres undefined) -0.39%, Cc1nn2c(=S)[nH]nc2[nH]c1=O 14.1%, Cc1n[nH]c(=S)n(/N=C/c2cccs2)c1=O -1.81%, COC(=O)[C@H]1C[C@@H]1[C@H](NC(=O)OCc1ccccc1)c1ccccc1 -8.43%, COC(=O)[C@H]1C[C@@H]1[C@H](NC(=O)[C@H]1C[C@@H]1[C@H](NC(=O)OCc1ccccc1)c1ccccc1)c1ccccc1 25.9%, Cc1ccc2cc3cc(C(=O)NCCCN4CCCC4)oc3nc2c1 -1.36%, CC1=NN(c2cc(Cl)c(S(=O)(=O)O)cc2Cl)C(=O)C1 8.79%, O=C(O)C1=NN(c2ccccc2)C(=O)C1 13.7%, COCCCn1c(SCC(N)=O)nnc1-c1ccccc1 2.76%, C=CCN1C(=O)/C(=C/c2ccsc2)SC1=S 21.3%, COc1ccc(CN(CC(=O)NC2CCCC2)C(=O)c2onc(C(N)=O)c2N)cc1 30.2%, COc1cccc(CN2C(=O)CN(C3CCCCC3)C(=O)C2c2ccc(F)cc2)c1 (centres undefined) 1.82%, CC1=CC(C)(C)Nc2ccc(OC(=O)c3ccco3)cc21 16.4%, CC1=CC(C)(C)Nc2ccc(OC(=O)CN3C(=O)c4ccccc4C3=O)cc21 19.2%, CC1=CC(C)(C)Nc2ccc(OC(=O)CCN3C(=O)c4ccccc4C3=O)cc21 3.55%, Cc1ccc(OC(=O)c2cccnc2)cc1 -1.57%, CC(Oc1ccccc1F)C(=O)/C=C/N(C)C (centres undefined) 5.44%, O=C(Nc1ccc(Oc2ccccc2)nc1)C1CCCCN1Cc1ccco1 (centres undefined) 9.99%, O=C(Nc1cccnc1)c1ccc(S(=O)(=O)c2ccccc2)cc1 -0.77%, O=C(NCc1ccccc1)C(=O)NCC1OCCCN1S(=O)(=O)c1cccs1 (centres undefined) -3.27%, NC(=O)Nn1c(CCC(=O)O)ccc1-c1ccc(Cl)cc1 3.68%, NC(=O)Nn1c(CCC(=O)O)ccc1-c1ccc(F)cc1 4.46%, Cc1nc(-c2cc(C#N)c(Sc3cccc(C(F)(F)F)c3)nc2C)cs1 -11.1%

Reference: PubChem BioAssay AID1117319 (Southern Research Institute, 2015)
